From PubChem BioAssay (NCI)
This is part of a sample that, as a whole, favours compounds with a hit. Of some 83,000 tested, about 20% had one in any assay.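 Interpretation: 100, growth as untreated; towards 0, rising growth inhibition; 0, no net growth; 0 to -100, cell death. Compounds scoring below 10 were considered active.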 Calls of active or inactive are those of the source.

Key:
Assay in all cases: NCI-60 one-dose screen, 48 h (100 = growth as untreated, 0 = no growth, -100 = all killed)
Settings in all cases: 10 µM unless noted
HCT-15 colon = test system: HCT-15 colon
HT29 colon = test system: HT29 colon
SNB-75 CNS = test system: SNB-75 CNS
SNB-19 CNS = test system: SNB-19 CNS
U251 CNS = test system: U251 CNS
SK-MEL-5 melanoma = test system: SK-MEL-5 melanoma
UACC-62 melanoma = test system: UACC-62 melanoma
LOX IMVI melanoma = test system: LOX IMVI melanoma
SK-MEL-28 melanoma = test system: SK-MEL-28 melanoma
SN12C renal = test system: SN12C renal
UO-31 renal = test system: UO-31 renal
TK-10 renal = test system: TK-10 renal
ACHN renal = test system: ACHN renal
CAKI-1 renal = test system: CAKI-1 renal
A498 renal = test system: A498 renal
CCRF-CEM leukemia = test system: CCRF-CEM leukemia
MOLT-4 leukemia = test system: MOLT-4 leukemia
PC-3 prostate = test system: PC-3 prostate
SK-MEL-2 melanoma = test system: SK-MEL-2 melanoma
EKVX NSCLC = test system: EKVX NSCLC

Measured: growth

O=C(Nc1cccc2[nH]c(C(F)(F)F)nc12)c1ccc(Br)cc1F
active: SK-MEL-5 melanoma -32.8% | UACC-62 melanoma -1.06% | A498 renal -0.338%
inactive: HCT-15 colon 28.5% | HT29 colon 61.9% | SNB-75 CNS 60.8% | SNB-19 CNS 29.7% | U251 CNS 18.9% | LOX IMVI melanoma 35.9% | SK-MEL-28 melanoma 62.9% | SN12C renal 26.5% | UO-31 renal 10.9% | TK-10 renal 52.8% | ACHN renal 33.5% | CAKI-1 renal 14.6% | CCRF-CEM leukemia 47.1% | MOLT-4 leukemia 26.9%

CN(C)C(=O)c1cc2cnc(Nc3ccc(-c4csc5c(=O)cc(N6CCNCC6)oc45)cc3)nc2n1C1CCCC1
active: HT29 colon -15.1% | LOX IMVI melanoma -62.9% | UO-31 renal -10% | A498 renal -7.2% | CCRF-CEM leukemia 1.39% | MOLT-4 leukemia 4.52%
inactive: HCT-15 colon 19.9% | SNB-75 CNS 20.5% | SNB-19 CNS 24.9% | PC-3 prostate 10% | SK-MEL-5 melanoma 28.5% | UACC-62 melanoma 24.6% | SK-MEL-28 melanoma 40.7% | SK-MEL-2 melanoma 33.6% | EKVX NSCLC 40.2% | SN12C renal 24.2% | TK-10 renal 26.6% | ACHN renal 16% | CAKI-1 renal 43.2%

COc1ccc2nc3cc(Cl)ccc3c(N3CCN(c4nccc(Nc5ccc(Cl)cc5)n4)CC3)c2c1
inactive: HCT-15 colon 56.5% | HT29 colon 69.7% | SNB-75 CNS 51.4% | SNB-19 CNS 92% | U251 CNS 62.1% | PC-3 prostate 40.3% | UACC-62 melanoma 81.6% | LOX IMVI melanoma 61.9% | SK-MEL-28 melanoma 81.8% | SN12C renal 74% | UO-31 renal 54.8% | TK-10 renal 55.8% | ACHN renal 58.2% | CAKI-1 renal 46.4%
active: CCRF-CEM leukemia 5.59% | MOLT-4 leukemia 3.98%

C[C@H](CCC(=O)O)[C@H]1CC[C@H]2[C@@H]3CC[C@@H]4/C(=C\c5ccco5)C(=O)/C(=C\c5ccco5)C[C@]4(C)[C@H]3CC[C@]12C
active: CCRF-CEM leukemia 0.613% | MOLT-4 leukemia 0.809%
inactive: HCT-15 colon 28.5% | HT29 colon 59.6% | SNB-75 CNS 101% | SNB-19 CNS 79% | PC-3 prostate 52.6% | SK-MEL-5 melanoma 47.4% | UACC-62 melanoma 17.2% | LOX IMVI melanoma 31.6% | SK-MEL-28 melanoma 44.3% | SK-MEL-2 melanoma 73.2% | EKVX NSCLC 79.1% | SN12C renal 56.3% | UO-31 renal 49.6% | TK-10 renal 109% | ACHN renal 46.6% | CAKI-1 renal 55.6% | A498 renal 115%

COc1ccc(-c2cc(/C=C3\C(=O)Nc4ccc(Cl)cc43)[nH]n2)cc1
inactive: HCT-15 colon 36.1% | HT29 colon 11.5% | SNB-75 CNS 49.8% | SNB-19 CNS 71.1% | U251 CNS 34.2% | PC-3 prostate 67.1% | UACC-62 melanoma 40.6% | LOX IMVI melanoma 35.2% | SK-MEL-28 melanoma 61.7% | SK-MEL-2 melanoma 51.2% | SN12C renal 63.1% | UO-31 renal 64.4% | TK-10 renal 86.9% | ACHN renal 56.7% | CAKI-1 renal 65.8% | A498 renal 65.7% | CCRF-CEM leukemia 35.5% | MOLT-4 leukemia 25.1%

Oc1ccc(Nc2nccc(-c3ccc4ccccc4c3)n2)cc1
inactive: HCT-15 colon 16.9% | HT29 colon 39.3% | SNB-75 CNS 36% | SNB-19 CNS 50.9% | PC-3 prostate 48.6% | SK-MEL-5 melanoma 39.8% | UACC-62 melanoma 39.4% | LOX IMVI melanoma 27.1% | SK-MEL-28 melanoma 50.6% | EKVX NSCLC 58.1% | SN12C renal 32.4% | UO-31 renal 29% | TK-10 renal 49.4% | ACHN renal 42.8% | CAKI-1 renal 27.2% | A498 renal 21.8% | MOLT-4 leukemia 14.8%
active: SK-MEL-2 melanoma 9.62% | CCRF-CEM leukemia 9.76%

O=C1c2cc3c(cc2-c2c1c1cc(Cl)c(Cl)cc1c(=O)n2CCCn1ccnc1)OCO3
active: HT29 colon -8.33% | SNB-75 CNS 9.95% | SK-MEL-5 melanoma -9.98% | UACC-62 melanoma -38.1% | LOX IMVI melanoma -53.6% | SN12C renal -4.67% | UO-31 renal 1.1% | ACHN renal -6.04% | A498 renal -29.9% | CCRF-CEM leukemia 2.94% | MOLT-4 leukemia -24.9%
inactive: HCT-15 colon 13% | SNB-19 CNS 13.4% | PC-3 prostate 25.3% | SK-MEL-28 melanoma 44.3% | SK-MEL-2 melanoma 22.7% | EKVX NSCLC 35.7% | TK-10 renal 34.3% | CAKI-1 renal 11.9%

CC(C)c1c(C(=O)Nc2ccccc2)c(-c2ccccc2)c(-c2ccc(F)cc2)n1CC[C@@H]1CC=CC(=O)O1
active: HCT-15 colon -42.7% | HT29 colon -35.6% | SNB-75 CNS -25% | PC-3 prostate -39.2% | LOX IMVI melanoma -75.4% | SK-MEL-28 melanoma -57.1% | SK-MEL-2 melanoma -55.9% | SN12C renal -15.5% | UO-31 renal -75.9% | ACHN renal -27.8% | CAKI-1 renal 4.73% | CCRF-CEM leukemia -29.1% | MOLT-4 leukemia -33.2%
inactive: SNB-19 CNS 14.2% | SK-MEL-5 melanoma 21.7% | UACC-62 melanoma 18.9% | EKVX NSCLC 34.4% | TK-10 renal 28.5% | A498 renal 73.7%

CN1CCN(c2ccc3nc(-c4ccc5nc(-c6ccc(OCCC(C)(C)C)cc6)[nH]c5c4)[nH]c3c2)CC1
inactive: HCT-15 colon 56.3% | SNB-75 CNS 90.1% | SK-MEL-5 melanoma 80.2% | UACC-62 melanoma 88.1% | EKVX NSCLC 52.8% | SN12C renal 75.4% | UO-31 renal 85.3% | TK-10 renal 89.9% | ACHN renal 64.4% | CAKI-1 renal 65.4% | A498 renal 88.6%
active: HT29 colon -82.3% | SNB-19 CNS -67.6% | PC-3 prostate -72.6% | LOX IMVI melanoma -73.7% | SK-MEL-28 melanoma -59.2% | SK-MEL-2 melanoma 5.57% | CCRF-CEM leukemia -50% | MOLT-4 leukemia -41.2%

CCOc1ccc(Nc2nc(-c3c(C)nc4ncccn34)cs2)cc1
inactive: HCT-15 colon 15.4% | SNB-75 CNS 22.9% | SNB-19 CNS 33.4% | UACC-62 melanoma 10.6% | LOX IMVI melanoma 23.1% | SK-MEL-28 melanoma 39% | SN12C renal 14.3% | UO-31 renal 33.9% | TK-10 renal 54.1% | ACHN renal 20.5% | CAKI-1 renal 34.1%
active: HT29 colon 4.76% | U251 CNS 4.82% | SK-MEL-5 melanoma -11.6% | A498 renal -17.2% | CCRF-CEM leukemia -4.93% | MOLT-4 leukemia 8.54%

C[C@@H]1CCC2=C(CCC[C@]2(C)C(=O)O)[C@@]1(C)CCc1ccoc1
inactive: HCT-15 colon 102% | HT29 colon 86.9% | SNB-75 CNS 95.7% | SNB-19 CNS 92.9% | PC-3 prostate 87.4% | SK-MEL-5 melanoma 95.4% | UACC-62 melanoma 85.3% | LOX IMVI melanoma 98.4% | SK-MEL-28 melanoma 115% | SK-MEL-2 melanoma 92.1% | EKVX NSCLC 101% | SN12C renal 89.6% | UO-31 renal 87.7% | TK-10 renal 92.3% | ACHN renal 101% | CAKI-1 renal 99.6% | A498 renal 83.3% | CCRF-CEM leukemia 102% | MOLT-4 leukemia 113%

CCOC(=O)C(=Cc1ccccc1F)C(=O)OCC
inactive: HCT-15 colon 86.9% | HT29 colon 103% | SNB-75 CNS 83.4% | SNB-19 CNS 104% | PC-3 prostate 87.6% | SK-MEL-5 melanoma 92.8% | UACC-62 melanoma 94.9% | LOX IMVI melanoma 86.4% | SK-MEL-28 melanoma 104% | SK-MEL-2 melanoma 98.4% | EKVX NSCLC 97.6% | SN12C renal 86.9% | UO-31 renal 87.7% | TK-10 renal 123% | ACHN renal 92.7% | CAKI-1 renal 96.5% | A498 renal 131% | CCRF-CEM leukemia 95.8%

CN[C@@]12CC3(C=CC(=O)C=C3)O[C@]1(Cc1ccc(OC)cc1)N(C)C(=O)N2
active: HCT-15 colon -47.9% | HT29 colon 8.19% | CCRF-CEM leukemia 7.27%
inactive: SNB-75 CNS 74.3% | SNB-19 CNS 92.2% | PC-3 prostate 66.8% | SK-MEL-5 melanoma 77.1% | UACC-62 melanoma 54.7% | LOX IMVI melanoma 10.3% | SK-MEL-28 melanoma 46.7% | SK-MEL-2 melanoma 74.1% | EKVX NSCLC 75.8% | SN12C renal 44% | UO-31 renal 76.2% | TK-10 renal 88.6% | ACHN renal 44.4% | CAKI-1 renal 72.9% | A498 renal 75.6% | MOLT-4 leukemia 73%

Cc1nn(-c2ccccc2)c2nc(C)n(-c3ccc(Br)cc3)c(=O)c12
inactive: HCT-15 colon 17.4% | SNB-19 CNS 47.5% | PC-3 prostate 26.4% | UACC-62 melanoma 38.7% | LOX IMVI melanoma 45.6% | SK-MEL-28 melanoma 69.3% | SK-MEL-2 melanoma 26.6% | EKVX NSCLC 32.1% | SN12C renal 48.6% | UO-31 renal 34.1% | TK-10 renal 53.1% | ACHN renal 44.8% | CAKI-1 renal 26.9% | CCRF-CEM leukemia 13.6% | MOLT-4 leukemia 19.8%
active: HT29 colon -15.7% | SNB-75 CNS -6.84% | SK-MEL-5 melanoma 5.34% | A498 renal -30.4%

Cc1nc2nc(N)nc(N)c2nc1C
inactive: HCT-15 colon 98.6% | HT29 colon 102% | SNB-75 CNS 93.2% | SNB-19 CNS 95.1% | PC-3 prostate 92.7% | SK-MEL-5 melanoma 101% | UACC-62 melanoma 91.1% | LOX IMVI melanoma 101% | SK-MEL-28 melanoma 109% | SK-MEL-2 melanoma 86.5% | EKVX NSCLC 97.9% | SN12C renal 93.1% | UO-31 renal 78.6% | TK-10 renal 95.4% | ACHN renal 96.3% | CAKI-1 renal 92.3% | A498 renal 100% | CCRF-CEM leukemia 98.5% | MOLT-4 leukemia 118%
